Results filed as inconclusive are left out. Active and inactive are the calls of the source. Unless noted, the call rests on the fitted dose curve; in most records, active means well fitted curve in the direction sought with a large enough effect in the repeat runs; inconclusive means weak or mixed curves; inactive means no such curve, though single readings can be large; an effect the other way counts as inactive or inconclusive.
Columns and labels:
[1] = qHTS assay for small molecules that induce genotoxicity in human embryonic kidney cells expressing luciferase-tagged ATAD5 (AID 651632); further: nearly all actives have a fitted effect of over 15% in size
Method in brief: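 ATAD5-luc HEK293T, 2,000 cells/well; cpd or DMSO pin-transferred; 16 hr, 37C/5% CO2; Amplite 30 min RT; luminescence.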

[2] = qHTS assay for small molecules that induce genotoxicity in human embryonic kidney cells expressing luciferase-tagged ATAD5 - cell viability (AID 651634; calls by dose curve; further: nearly all actives have a fitted effect of over 25% in size)
Method in brief: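 Fluorescence from CellTiter-Fluor, reporting protease activity within live cells, served as the viability read-out. HEK293T cells carrying luciferase-tagged ATAD5 had been treated with compound for 15.5 hr at 37C.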

[3] = qHTS assay for small molecule disruptors of the mitochondrial membrane potential - cell viability (AID 720634; calls by dose curve;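 further: human HepG2 liver cancer cells; series mostly up to about 83 µM; nearly all actives have a fitted effect of over 20% in size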)
Method in brief: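 Cells: HepG2, 2,000/well, attached overnight. Compound 1 hr, 37 C/5% CO2. +m-MPI dye, +CellTiter-Glo 30 min RT. Readout: luminescence (ATP).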

[4] = qHTS assay to test for compound auto fluorescence at 590 nm (red) in HepG2 cells (AID 720674)
Method in brief: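 1 hr compound incubation on HepG2 cells, 37 C, 5% CO2; plate read ex 540 nm / em 590 nm; intensities reported as Rose Bengal sodium equivalents.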

[5] = qHTS assay to test for compound auto fluorescence at 535 nm (green) in HepG2 cells (AID 720675)
[6] = qHTS assay to test for compound auto fluorescence at 460 nm (blue) in HEK293 cells (AID 720678)
Method in brief: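 HEK293 cells (2,000 per well, medium with 10% dialyzed FBS) attached for 4-5 hr at 37C, then received compound and stood overnight at 37C, 5% CO2. Blue fluorescence was read at Ex/Em 405/460 nm and expressed relative to triamterene.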

[7] = qHTS assay to test for compound auto fluorescence at 590 nm (red) in HEK293 cells (AID 720679)
Method in brief: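 HEK293 cells (2,000/well, medium with 10% dialyzed FBS) attached for 4-5 hr at 37C, received 23 nL compound and were incubated overnight at 37C, 5% CO2. Red fluorescence was then read at 540/590nm Ex/Em, referenced to Rose Bengal sodium.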

[8] = qHTS assay for small molecule agonists of the p53 signaling pathway - cell viability (AID 651633; calls by dose curve;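 further: p53RE-bla HCT reporter cells with a stable beta-lactamase p53 reporter; series mostly up to about 83 µM; nearly all actives have a fitted effect of over 30% in size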)
Method in brief: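 Viability counter-read: CellTiter-Glo luminescence (30 min, room temperature) in the same p53RE-bla plates. These plates had been exposed to compounds for 16 h at 37 C.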

[9] = qHTS assay for small molecule disruptors of the mitochondrial membrane potential (AID 720635)
Method in brief: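 Mitochondrial membrane potential tracked with Mito-MPS dye, red aggregates (ex 540/em 590 nm) against green monomers (ex 490/em 535 nm). Compound treatment 1 hr at 37C, dye 30 min in HepG2.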
On the % scale 0 is the no-effect control and ±100 the full control effect.

C=C(C)C(=O)OCCOP(=O)(O)OCCOC(=O)C(=C)C
inactive: Potency [1] | Potency [2] | outcome [3] | outcome [4] | outcome [5] | outcome [6] | outcome [7]

O=Cc1ccc(Cl)c(Cl)c1
inactive: Potency [1] | outcome [8] | Potency [2] | outcome [3] | outcome [4] | outcome [5] | outcome [6] | outcome [7]

O=C1c2ccccc2C(=O)N1CCl
inactive: Potency [1] | outcome [8] | Potency [2] | outcome [3] | outcome [4] | outcome [5] | outcome [6] | outcome [7]

C[C@H](CCC(=O)O)[C@H]1CC[C@H]2[C@@H]3C(=O)C[C@@H]4CC(=O)CC[C@]4(C)[C@H]3CC(=O)[C@]12C
inactive: Potency [1] | Potency [2] | outcome [3] | outcome [4] | outcome [5] | outcome [6] | outcome [7]

CC(C)N(c1ccccc1)C(C)C
inactive: Potency [1] | Potency [2] | outcome [3] | outcome [4] | outcome [5] | outcome [6] | outcome [7]

ClCCCl
inactive: Potency [1] | Potency [2] | outcome [3] | Potency [9] | outcome [4] | outcome [5] | outcome [6] | outcome [7]

C[C@@H](Oc1ccc(CNC(=O)c2cccnc2Oc2ccc3c(c2)OCO3)c(F)c1)C(=O)O
inactive: Potency [1] | Potency [2] | outcome [3] | outcome [4] | outcome [5] | outcome [6] | outcome [7]

O=C(O)c1cc(Br)c(O)c(Br)c1
inactive: Potency [1] | outcome [8] | Potency [2] | outcome [3] | outcome [5] | outcome [6] | outcome [7]

CC(N)C(=O)OC(C)(C)Cc1ccc(Cl)cc1 (centres undefined)
inactive: Potency [1] | Potency [2] | outcome [3] | outcome [4] | outcome [5] | outcome [6] | outcome [7]

C[C@@H]1O[C@@H](O[C@@H]2[C@@H](O)[C@H](OCCc3ccc(O)c(O)c3)O[C@H](CO[C@@H]3O[C@H](CO)[C@@H](O)[C@H](O)[C@H]3O)[C@H]2OC(=O)/C=C/c2ccc(O)c(O)c2)[C@H](O)[C@H](O)[C@H]1O
inactive: Potency [1] | Potency [2] | outcome [3] | Potency [9] | outcome [4] | outcome [5] | outcome [6] | outcome [7]

CCC(C)(CCC(C)C)C(=O)O (centres undefined)
inactive: Potency [1] | Potency [2] | outcome [3] | outcome [4] | outcome [5] | outcome [6] | outcome [7]

CC1COc2ccccc2N1 (centres undefined)
inactive: Potency [1] | outcome [8] | Potency [2] | outcome [3] | outcome [4] | outcome [5] | outcome [7]

NNc1nnc(NN)c2ccccc12
inactive: outcome [8] | Potency [2] | outcome [3] | outcome [4] | outcome [5] | outcome [6] | outcome [7]

CCN(CC)CC(=O)Nc1c(C)cccc1C
inactive: Potency [2] | outcome [3] | Potency [9] | outcome [4] | outcome [5] | outcome [7]

O=P(O)(O)OP(=O)(O)O
inactive: outcome [8] | Potency [2] | outcome [3] | Potency [9] | outcome [4] | outcome [5] | outcome [6] | outcome [7]

CC1=C(C(=O)O)N2C(=O)[C@@H](NC(=O)[C@H](N)c3ccc(O)cc3)[C@H]2SC1
inactive: outcome [8] | Potency [2] | outcome [3] | Potency [9] | fluorescence, relative to Rose Bengal [4] 0.188% [at 18.6 µM] | fluorescence, % of fluorescein control [5] -0.0034% [at 18.6 µM] | fluorescence, % of triamterene [6] 0.187% [at 18.6 µM] | fluorescence, % of fluorescent control [7] -0.165% [at 18.6 µM]

NCCN1CCOCC1
inactive: Potency [2] | outcome [3] | outcome [4] | outcome [5] | outcome [6] | outcome [7]

O=S(O)(O)=S
inactive: activity change, negative = cytotoxicity [8] 18.5% [at 8.08 µM] | activity, negative = cytotoxicity [2] -2.41% [at 8.08 µM] | activity change, negative = cytotoxicity [3] 11.6% [at 8.08 µM] | fluorescence, % of fluorescein control [5] 0.0128% [at 3.72 µM] | fluorescence, % of fluorescent control [7] 0.178% [at 3.72 µM]

Cc1c(I)c(=O)n(-c2ccccc2)n1C
inactive: outcome [8] | Potency [2] | outcome [3] | outcome [4] | outcome [5] | outcome [7]

CC(C)c1ccc2cc(C(C)C)ccc2c1
inactive: Potency [1] | Potency [2] | outcome [3] | outcome [5] | outcome [6] | outcome [7]

CC(C)CCCCOC(=O)c1ccccc1C(=O)OCCCCC(C)C
inactive: Potency [2] | outcome [4] | outcome [5] | outcome [6] | outcome [7]

C=Cc1ccccn1
inactive: outcome [8] | Potency [2] | outcome [3] | Potency [9] | outcome [4] | outcome [5] | outcome [6] | outcome [7]

CC(C)=O
inactive: Potency [1] | Potency [2] | outcome [3] | outcome [4] | outcome [5] | outcome [7]

From PubChem BioAssay (Tox21)
